# TRPML1 inh – blocks the human TRPML1 channel; AID 624415; TRPML1-inducible cells, Ca2+ dye fluorescence, FDSS; active compounds read low; inhibition of EC80 agonist-evoked calcium signal; activity change, negative = inhibition, % (test concentration not listed); Q9GZU1; 390,000 tested, 0.02% active; in the data active = activity change below about -50%; inconclusive = between about -30% and that limit;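 also: stimulus is agonist 54-4 at its EC80 concentration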
# Target sequence (Q9GZU1 whole entry, looked up): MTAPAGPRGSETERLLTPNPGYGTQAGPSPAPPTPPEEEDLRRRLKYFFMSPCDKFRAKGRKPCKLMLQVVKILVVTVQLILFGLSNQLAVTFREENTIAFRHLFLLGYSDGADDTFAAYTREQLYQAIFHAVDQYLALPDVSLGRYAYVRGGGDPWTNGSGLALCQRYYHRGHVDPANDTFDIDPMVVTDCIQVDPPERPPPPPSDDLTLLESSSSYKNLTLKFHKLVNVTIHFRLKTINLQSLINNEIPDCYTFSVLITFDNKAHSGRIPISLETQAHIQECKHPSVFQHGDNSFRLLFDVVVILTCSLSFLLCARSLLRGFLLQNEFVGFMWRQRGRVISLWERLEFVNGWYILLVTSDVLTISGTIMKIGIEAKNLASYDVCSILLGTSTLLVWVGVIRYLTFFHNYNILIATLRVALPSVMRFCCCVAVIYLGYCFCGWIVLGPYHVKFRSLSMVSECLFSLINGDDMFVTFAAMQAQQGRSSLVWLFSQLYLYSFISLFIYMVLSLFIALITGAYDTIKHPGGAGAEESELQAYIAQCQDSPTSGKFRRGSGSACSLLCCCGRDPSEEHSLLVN
#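 Calcium fluorescence in TRPML1-DL cells induced overnight with Tet: a 110 s read after compound pin addition, then a 110 s antagonist read after challenge with 54-4 at 4 uM final (EC80).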
# GLP1R cytotox – cytotoxic in the GLP-1 receptor inverse agonist counter-screen; AID 624418; HEK293 cAMP-luciferase reporter cells, luminescence, 24 h; 410,000 tested, 0.13% active; Potency, µM (top dose mostly 38.3 µM), usual class: inhibitors;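 also: loss of luciferase light is scored as toxicity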
#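 A 23 nL compound transfer followed 12 hours of cell culture at 37 deg C; exposure then lasted 24 hr. Luciferase assay detection reagent was dispensed and plates read for luminescence after a 12 min room-temperature wait.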
# TRPML1 ag – agonists of human TRPML1 channel; 410,000 tested, 0.12% active; Q9GZU1; activation, % (test concentration not listed); AID 624414; TRPML1-expressing cells, Ca2+ dye fluorescence, FDSS; in the data active = activation above about 50%; inconclusive = mostly about 30% to 49%
#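 Tet-induced TRPML1-DL cells, 1,500 per well, cultured overnight, were loaded with a no-wash Ca2+ dye for 45–90 min. Calcium fluorescence was recorded on the FDSS for 110 s after compound addition, before the EC80 agonist (4 uM 54-4) was added.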
# GLP-1R inv ag – GLP-1 receptor (human) inverse agonism; AID 624417; P43220; Potency, µM (doses to about 38.3 µM), most hits filed as inhibitors; HEK293 GLP-1R CRE-luciferase, luminescence, 24 h; GLP-1R form is constitutively active; 410,000 tested, 1.6% active; also: nearly all actives have a fitted effect of over 55% in size
#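 qHTS in 1536-well format: reporter HEK293 cells expressing constitutive GLP-1R activity in DMEM + 10% Nu serum, 24 hr with compounds at 37 deg C, luminescence read after 12 min with detection reagent.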
# GLP-1R agonist – activates the human GLP-1 receptor; P43220; HEK293 GLP-1R CRE-luciferase, luminescence, 4-6 h; cells express a hypersensitive GLP-1R form; Potency, µM (titrated, usually from 45.6 µM), actives largely listed as activators; 380,000 tested, 0.007% active; AID 624172
# A number is an active result; i = inactive; ? = inconclusive; nt = no result shown. The list is not random: actives were taken first. Their share in the collection is about 1.8%. Unless noted, calls follow the shape of the dose curve; as a rule, active = well fitted curve in the direction sought with a large enough effect; inconclusive = small, poorly fitted or top-dose-only effect, or another doubt; inactive = no such curve, though single readings can be large; an effect the other way counts as inactive or inconclusive.
SMILES,TRPML1 inh,GLP1R cytotox,TRPML1 ag,GLP-1R inv ag,GLP-1R agonist
Cc1ccc(NC(=O)CN2CC(C)SC2=NC2CCCCC2)cc1 (configuration not stated),i,?,i,11µM,i
COc1ccc(-c2nc(CSCC(=O)N3CCN(c4cccc(C)c4C)CC3)c(C)o2)cc1OC,i,i,i,10µM,nt
NC(=O)c1cccc(-c2ccnc3c2CC(C(=O)NCc2ccccc2)O3)c1 (configuration not stated),nt,i,i,5µM,i
CC(=O)Nc1cccc(C(=O)N2CCN(S(=O)(=O)c3ccc4ccccc4c3)CC2)c1,i,i,i,i,i
O=C(NNC1=C(C(=O)C(F)(F)F)CCC1)c1cccc(O)c1,i,i,i,?,i
CCOc1ccc(OCC)c(S(=O)(=O)NCCOC23CC4CC(CC(C4)C2)C3)c1,i,i,i,3.98µM,i
CC(C)(C)n1ncc2c(=O)n(Cc3ccc(F)c(F)c3F)cnc21,i,nt,i,nt,nt
Cc1ccc(CN(Cc2ccco2)C(=O)c2ccccc2Cl)o1,i,i,i,i,nt
CCN1CCN(C(=O)c2ccc3c(c2)N(Cc2ccc(Cl)cc2)C(=O)c2ccccc2S3=O)CC1 (configuration not stated),i,i,i,i,i
COc1ccccc1NC(=O)c1oc2ccccc2c1NC(=O)Cc1ccccc1,i,i,i,i,nt
O=C(CC1CCCC1)Nc1ccc(Cl)c(S(=O)(=O)N2CCOCC2)c1,i,i,i,8.9µM,i
COc1ccc(C(C(=O)Nc2ccc3c(c2)OCO3)N(C)C(=O)Cc2c[nH]c3ccccc23)cc1 (configuration not stated),i,i,i,2.2µM,i
Cc1cccc(C(=O)OCC(=O)c2c(N)n(CC(C)C)c(=O)n(C)c2=O)c1O,i,i,i,10µM,i
COc1ccc(S(=O)(=O)n2ccc(C(C)Oc3ccc(-c4ccccc4)c(F)c3)n2)cc1 (configuration not stated),i,i,i,8.9µM,i
CCCCCn1c(CCCNC(=O)c2cccc(C)c2)nc2ccccc21,i,?,i,?,nt
COc1ccc(N2CCN(CCCNC(=O)c3cnn(-c4ccc(C)cc4)c3-n3cccc3)CC2)cc1,i,i,i,?,nt
Nc1cc(=O)[nH]c(=S)[nH]1,nt,nt,i,nt,nt
COC(=O)c1ccc(OCC(O)CNC2CCCC2)cc1 (configuration not stated),i,i,i,?,i
CN(C)c1ccc(/C=C/c2sc3ccccc3[n+]2CCCCI)cc1,nt,nt,i,nt,nt
COc1ccc(OC)c(NC(=O)CN(c2ccc(C(C)C)cc2)S(=O)(=O)c2c(C)noc2C)c1,i,i,i,?,i
COc1ccc(C2=C(C)C(=NCCCN3CCN(c4cc(Cl)ccc4C)CC3)NS2(=O)=O)cc1,i,i,i,8.91µM,nt
CCOC(=O)C1(CC2CCCCO2)CCN(Cc2nccn2-c2ccc(OC)cc2)CC1 (configuration not stated),i,?,i,i,i
Cc1ccc(C(C)C)c(OCC(=O)NCC2(N(C)C)CCCCC2)c1,i,i,i,?,i
CCn1nc(-c2ccc(C)cc2)nc2c(=O)n(C)c(=O)nc1-2,nt,nt,i,nt,nt
CC1CCc2nc(N)c(C#N)c(-c3cccnc3)c2C1 (configuration not stated),i,i,i,0.891µM,i
SMILES,TRPML1 inh,GLP1R cytotox,TRPML1 ag,GLP-1R inv ag,GLP-1R agonist
Clc1ccc(-c2cc3ccccc3nc2N2CCOCC2)cc1,i,i,i,10µM,i
Cc1cccc(C(=O)OCC(=O)c2c(N)n(CC(C)C)c(=O)n(C)c2=O)c1[N+](=O)[O-],i,i,i,?,i
CCCCCCCc1nn2c(=O)cc(O)nc2s1,i,i,i,i,i
Cc1cc(C)c(S(=O)(=O)/N=C2/C=C(Sc3ncn[nH]3)C(=O)c3ccccc32)cc1C,i,?,i,10µM,i
COC(=O)N/N=C/c1cc(Cl)c(OCc2ccccc2F)c(OC)c1,i,i,i,10µM,i
CCCC(=O)Nc1ccc2c(c1)c1ccccc1n2CC,i,i,i,i,i
Cc1ccc(Cc2nc3ccccc3nc2SCC(=O)N2CCCCC2)cc1,i,i,i,?,nt
Cc1ccc(-c2nc(C)c(C(=O)O)s2)cc1,i,i,i,10µM,i
CC(C)c1ccc(NC(=O)C(c2ccc3c(c2)OCO3)N2CCCCC2)cc1 (configuration not stated),i,i,i,3.98µM,i
Cc1[nH]nc(-c2cccnc2)c1N=NN(C)C,i,10µM,i,?,i
O=c1cc(CSc2nc3ccccc3[nH]2)c2ccccc2[nH]1,i,i,i,i,i
Cc1ccc(C2(c3noc(CN4CCC(c5ccncc5)CC4)n3)CCCC2)cc1,i,i,i,3.98µM,?
COc1ccc(-c2cc(C(F)(F)F)nc(NCc3ccc(F)cc3)n2)cc1,i,i,i,?,i
Cc1ccc(CSCC(=O)Nc2ccccc2C(=O)O)cc1,i,i,i,?,i
Cc1ccc(Oc2c(C=O)c3ccccc3n2C)cc1,i,i,i,5.01µM,i
Cc1cc(C)c(C)c(S(=O)(=O)N2CCSCC2)c1C,nt,i,nt,10µM,i
O=C(CCCCCNC(=O)N1CCn2c1nc1ccccc12)NCc1ccccc1Cl,i,i,i,7.1µM,i
COC(=O)c1nn(-c2ccccc2)c(Cl)c1/C=N/OCc1ccc(C)cc1,i,i,i,12.6µM,i
COc1ccccc1C(=O)Nc1ccc(OCC(=O)N2CC(C)CC(C)C2)cc1 (configuration not stated),i,i,i,10µM,i
Cc1ccccc1C(=O)c1cccn1CC(=O)NCCCN1CC(C)CC(C)C1 (configuration not stated),i,i,i,?,i
Cc1cc(N/N=C/c2ccc(F)cc2)nc(-n2nc(C)cc2C)n1,i,?,i,?,i
CC(C)(C)SCCNC(=O)/C=C/c1ccc(F)cc1,i,i,i,i,i

# Source: PubChem BioAssay (National Center for Advancing Translational Sciences (NCATS))
